Screening results deposited in PubChem BioAssay by National Center for Advancing Translational Sciences (NCATS).
Hits are enriched below; roughly 19% of the tested compounds scored in any of these assays.
SARS PLP yeast – inhibitors of SARS-CoV papain-like protease in yeast; S. cerevisiae expressing SARS-CoV PLpro, growth rescue; Potency, µM (highest dose often 32.9 µM), actives largely listed as activators; actives 0.19% (n = 330,000); calls by dose curve; further: nearly all actives have a fitted effect of over 55% in size
Cycloheximide cs – counter-screen for Shiga toxin inhibitors: cycloheximide protein synthesis inhibition; cell reporter, cycloheximide protein synthesis inhibition counterscreen; max response, %; actives 12% (n = 300,000); AID 2314; in the data active means max response mostly above about 13%, no sharp cut-off; inactive means mostly below about 14%; further: read at 38.3 µM for the half of the compounds with a filed dose
AMA1-RON2 inh – inhibitors of Plasmodium falciparum AMA1-RON2 interaction; AlphaScreen AMA1-biotinylated RON2 peptide binding; Potency, µM (top dose mostly 58.2 µM), hits mostly inhibitors; actives 0.2% (n = 360,000); AID 720542; further: nearly all actives have a fitted effect of over 45% in size
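AMA1 (3D7) with his tag at 25 nM final met compounds first, then biotinylated RON2 peptide at 25 nM; detection used donor plus acceptor beads, 10 µg/mL apiece, read by AlphaScreen after 30 min at room temperature.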
Shiga inhibitor – inhibitors of Shiga toxin in Vero cells | inhibition, % at 38.7 µM | Vero cells, Shiga toxin protein synthesis inhibition reporter | AID 2315 | actives 9.2% (n = 290,000); in the data active means inhibition mostly above about 28%, no sharp cut-off; inactive means mostly below about 43%
Pf growth 48h – inhibits P. falciparum growth in the first generation, 48 h | P. falciparum luciferase growth in erythrocytes, 48 h | Potency, µM (titrated, usually from 28.7 µM), most hits filed as inhibitors | actives 5.9% (n = 310,000)
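Growth was read as firefly luciferase luminescence after a 48 h, 37 C, 5% CO2 exposure of compounds to reporter-bearing P. falciparum cultures (0.1% parasitemia, 2% hematocrit final) in Albumax-supplemented RPMI 1640.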
Pf growth 96h – P. falciparum growth inhibition at 96 hours; Potency, µM (series often up to 28.7 µM), usual class: inhibitors; actives 6.9% (n = 320,000); P. falciparum luciferase reporter growth, 96 h
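P. falciparum expressing integrated firefly luciferase grown in erythrocytes (2% hematocrit, 0.05% parasitemia final) with compounds for 96 hours at 37 C, 5% CO2. Growth inhibition read as loss of luminescence after adding luciferase detection reagent.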
Hits are given with their value; . = inactive; ? = inconclusive; / = no result shown; + = active, no number; [ ] = remark or other dose. Unless noted, the call rests on the fitted dose curve; in most records, active means well fitted curve in the direction sought with a large enough effect; inconclusive means small, poorly fitted or top-dose-only effect, or another doubt; inactive means no such curve, though single readings can be large; an effect the other way counts as inactive or inconclusive.

SMILES	SARS PLP yeast	Cycloheximide cs	AMA1-RON2 inh	Shiga inhibitor	Pf growth 48h	Pf growth 96h
C/C(Cc1ccccc1)=N\NC(=O)c1ccccn1	.	53	.	89	.	.
CCOc1ccc(NC(=O)C2CCCN2S(=O)(=O)c2ccc(OCC)cc2)cc1 (centres undefined)	.	.	.	.	.	.
COc1ccc(C2C3=C(CC(C)(C)CC3=O)Oc3ncn4nc(-c5cccnc5)nc4c32)cc1 (centres undefined)	/	/	.	/	/	/
CCOC(=O)CN(C(=O)CSc1nnc(CNc2ccc(F)cc2)o1)c1ccccc1	.	22	.	.	.	.
COc1ccc(OCC(=O)Nc2nc3c(s2)CCCC3)cc1	.	36	.	68	.	.
Cc1ccc(S(=O)(=O)N2CCN(C(=O)c3ccc(-n4cncn4)c([N+](=O)[O-])c3)CC2)cc1C	.	/	.	/	?	7.4µM
Cc1cccc(NC(=O)CSCC(=O)Nc2ccc(N3CCOCC3)cc2N2CCOCC2)c1	/	/	.	/	/	/
O=C(c1ccc2c(=O)n(Cc3ccc(Cl)cc3)c(=S)[nH]c2c1)N1CCOCC1	?	26	.	23	.	.
CC(=O)Nc1ccc(OCC(=O)NC(C)c2ccc(F)cc2)cc1 (centres undefined)	.	.	.	.	.	.
COc1cccc(N(C(=O)CNC(=O)c2ccco2)C(C(=O)NC2CCCC2)c2ccncc2)c1 (centres undefined)	.	.	.	.	.	.
COc1ccc(-c2cnnc(N/N=C/c3ccc(OC)c(OC)c3)n2)cc1	.	.	.	.	.	.
COc1ccc(OC)c(NS(=O)(=O)c2ccc3c(c2)n(C)c(=O)n3C)c1	.	.	.	.	.	/
CN(Cc1nccn1C)C(=O)CCc1nnc(CCC2CCCCC2)o1	.	.	.	.	.	.
COc1ccc(S(=O)(=O)N2CCC(C(=O)NN3CCCCC3)CC2)cc1	/	/	.	/	/	/
CCOC(=O)C1(CCCc2ccccc2)CCN(C2CCSCC2)CC1	.	.	.	.	.	?
Cc1cc(OCC(=O)NCCc2ccc(Cl)cc2)c2c(C)cc(=O)oc2c1	.	.	.	.	.	.
O=S(=O)(c1ccc(Br)cc1F)N1CCC(O)CC1	/	/	.	/	/	/
Nc1nc(-c2cccs2)c(CC(=O)O)s1	.	.	.	.	.	.
CCN(CC)c1ncnc2scc(C3COc4ccccc4O3)c12 (centres undefined)	.	.	.	.	8.3µM	.
Cc1nc2ccc(NC(=O)c3cccc(C(F)(F)F)c3)cc2o1	.	21	.	.	.	.
CCCCNc1c(-c2cccc(SC3CCCCC3)c2)nc2ccc(Cl)cn12	.	/	.	/	10µM	?
Cc1ccc2[nH]c(=O)c(C(c3nnnn3CC3CCCO3)N3CCCc4ccccc43)cc2c1 (centres undefined)	.	.	.	.	13.1µM	.
OC(COc1ccccc1)CN1CCOCC1 (centres undefined)	.	.	.	.	.	12µM
Cc1ccccc1NC(=S)Nc1cccc2cnccc12	.	24	.	54	5.2µM	9.3µM
CCOc1ccc2nc(NC(=O)C34CC5CC(CC(NC(C)=O)(C5)C3)C4)sc2c1	.	.	.	.	.	?
SMILES	SARS PLP yeast	Cycloheximide cs	AMA1-RON2 inh	Shiga inhibitor	Pf growth 48h	Pf growth 96h
CC1CCCN(c2ccc(C(=O)NCc3cccs3)cn2)C1 (centres undefined)	.	44.6	.	+	.	?
CCc1cc(CNC(=O)C2CCC(=O)N(Cc3cccc(F)c3)C2)on1 (centres undefined)	.	.	.	.	.	11.7µM
N#Cc1c(NC(=S)NC(=O)c2ccccc2)sc2c1CCCC2	.	34	.	35	.	?
COc1cc2[nH]c3c(c2cc1OC)CCN1CCCC[C@@H]31	/	/	.	/	/	/
CC(Sc1nc(-c2ccccc2)nc2c1COC(C)(C)C2)C(=O)N1CCOCC1 (centres undefined)	.	.	.	.	/	8.28µM
CC(=O)Nc1nc(C2CC2)cc(-c2ccccc2)c1C#N	.	.	.	.	.	?
COC(=O)/C=C1/S/C(=N/NC(=O)c2ccc(OC)cc2)NC1=O	.	.	.	.	.	?
COc1ccc(NC(=O)c2cc(S(=O)(=O)N3CCCCC3)c[nH]2)cc1Cl	.	.	.	.	?	.
CCCNC(=O)C(Cc1ccccc1)NC(=O)c1ccc(-c2ccccc2)cc1 (centres undefined)	.	/	.	/	.	1.47µM
COc1ccccc1CCNC(=O)c1ccccc1SCC(=O)N1CCCC1	.	/	.	/	?	?
C[C@@H](NC(=O)[C@@H]1CCCN1C(=O)[C@@H]1CCCN1C(=O)OC(C)(C)C)c1ccccc1	/	/	.	/	/	/
CCOc1ccc2c(c1)C(N(CCN1CCOCC1)C(=O)Nc1ccccc1)CC(C)(C)O2 (centres undefined)	.	.	.	.	.	.
CC(C)NC(=O)CSc1nccc(-c2cccs2)n1	.	.	.	.	.	.
Cc1ccc(N2C(=O)NC(=O)/C(=C\C=C\c3ccco3)C2=O)cc1C	.	17.8	.	.	.	.
O=C(Nc1ccccc1F)c1ccc2ncsc2c1	.	61	.	149	.	.
CCN(CC(=O)Nc1cc(OC)ccc1OC)Cc1nc2ccccc2c(=O)[nH]1	.	.	.	.	.	.
c1ccc(-c2nc3ccccc3o2)nc1	.	42	.	51	.	/
COc1ccc(Cl)cc1NCC(=O)Nc1ccc(OC)c(S(=O)(=O)N2CCCCC2)c1	.	/	.	/	9.28µM	?
CN(Cc1ccccc1)c1ncnc2c1cnn2-c1ccccc1	.	55	.	98	.	?
Cc1cccc(N2CCN(Cc3nc(-c4cccc(Oc5ccccc5)c4)oc3C)CC2)n1	.	.	?	.	?	.
C/C(Cc1ccccc1)=N\NC(=O)c1cccnc1	.	.	.	.	.	.
COc1ccc(-c2cn(Cc3ccc(C)cc3)nn2)cc1	.	55.5	.	78.8	.	.
COc1ccc(NC(=O)Cn2cc(C(=O)C3CC3)c3ccccc32)cc1	.	.	.	.	.	.
O=C1CC(c2ccco2)Cc2nc(Nc3nc(-c4ccccc4)c4ccccc4n3)ncc21 (centres undefined)	.	.	.	.	.	?
O=C(Nc1ccccc1N1CCCC1)c1cc2ccccc2o1	.	52	?	97	?	.
CC(C)c1ccc(N(C(=O)c2ccco2)C(C(=O)NC2CCCC2)c2ccncc2)cc1 (centres undefined)	.	33	.	73	.	.
